# Measured values as given in the supplement of paper PMC8728848.
# Many of the other results were omitted from the sample, so the strongest signals are more common in it than they were.
# How the values were obtained:
# Experiment in all cases: glycan array binding signal (z-score within array); higher = stronger binding
# Details in all cases: glycan notation: IUPAC condensed, linker removed
# Fuc(a1-2)Gal(b1-3)GalNAc = target: Fuc(a1-2)Gal(b1-3)GalNAc
# Summary of the method: (§1)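 Glycan array data came from 3228 arrays in the Consortium for Functional Glycomics database, and only arrays with an available protein sequence were kept. Glycan names were put into IUPAC-condensed notation, and columns mapping to the same glycan were averaged. The binding signal is a within-array Z-score, averaged across arrays of one protein sequence run at different concentrations or buffers and across linkers. A negative Z-score can be read as non-binding.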
# [1] = target: Fuc(a1-2)Gal(b1-3)GalNAc(a1-3)[Fuc(a1-2)]Gal(b1-4)Glc
# Summary of the method: as §1
# [2] = target: Fuc(a1-2)Gal(b1-3)GalNAc(b1-4)[Neu5Ac(a2-3)]Gal(b1-4)Glc
# Summary of the method: as §1
# [3] = target: Fuc(a1-2)Gal(b1-3)[Fuc(a1-4)]GlcNAc
# Summary of the method: as §1
# [4] = target: Fuc(a1-2)Gal(b1-3)[Fuc(a1-4)]GlcNAc(b1-3)[Gal(b1-4)GlcNAc(b1-6)]Gal(b1-4)Glc
# Summary of the method: as §1
# [5] = target: Fuc(a1-2)Gal(b1-4)[Fuc(a1-3)]GlcNAc(b1-2)Man(a1-3)[Fuc(a1-2)Gal(b1-4)[Fuc(a1-3)]GlcNAc(b1-2)Man(a1-6)]Man(b1-4)GlcNAc(b1-4)GlcNAc
# Summary of the method: as §1
# [6] = target: Fuc(a1-2)Gal(b1-4)[Fuc(a1-3)]GlcNAc(b1-3)Gal(b1-4)[Fuc(a1-3)]GlcNAc(b1-3)Gal(b1-4)[Fuc(a1-3)]GlcNAc
# Summary of the method: as §1
# [7] = target: Fuc(a1-2)[GalNAc(a1-3)]Gal(b1-4)GlcNAc
# Summary of the method: as §1
# [8] = target: Fuc(a1-3)[Gal(b1-4)]GlcNAc(b1-3)GalNAc
# Summary of the method: as §1
# [9] = target: Gal(a1-3)Gal(b1-3)[Fuc(a1-4)]GlcNAc(b1-2)Man(a1-3)[Gal(a1-3)Gal(b1-3)[Fuc(a1-4)]GlcNAc(b1-2)Man(a1-6)]Man(b1-4)GlcNAc(b1-4)GlcNAc
# Summary of the method: as §1
# Gal(a1-3)Gal(b1-4)Glc = target: Gal(a1-3)Gal(b1-4)Glc
# Summary of the method: as §1
# [10] = target: Gal(a1-3)Gal(b1-4)GlcNAc(b1-3)GalNAc
# Summary of the method: as §1
# [11] = target: Gal(a1-3)[Gal(a1-4)]Gal(b1-4)GlcNAc
# Summary of the method: as §1
# Gal(a1-4)Gal(b1-4)GlcNAc = target: Gal(a1-4)Gal(b1-4)GlcNAc
# Summary of the method: as §1
# Gal(a1-4)GlcNAc = target: Gal(a1-4)GlcNAc
# Summary of the method: as §1
# [12] = target: Gal(b1-3)GalNAc(a1-3)[Fuc(a1-2)]Gal(b1-4)Glc
# Summary of the method: as §1
# Gal(b1-3)GlcNAc = target: Gal(b1-3)GlcNAc
# Summary of the method: as §1
# [13] = target: Gal(b1-3)GlcNAc(b1-3)Gal(b1-4)GlcNAc
# Summary of the method: as §1
# [14] = target: Gal(b1-4)GlcNAc(b1-2)Man(a1-3)[Gal(b1-4)GlcNAc(b1-2)Man(a1-6)]Man(b1-4)GlcNAc(b1-4)GlcNAc
# Summary of the method: as §1
# [15] = target: Gal(b1-4)GlcNAc(b1-2)Man(a1-6)[GlcNAc(b1-2)Man(a1-3)]Man(b1-4)GlcNAc(b1-4)GlcNAc
# Summary of the method: as §1
# Gal3S(b1-4)Glc6S = target: Gal3S(b1-4)Glc6S
# Summary of the method: as §1
# GalNAc(a1-3)Gal = target: GalNAc(a1-3)Gal
# Summary of the method: as §1
# GalNAc(b1-3)GalNAc = target: GalNAc(b1-3)GalNAc
# Summary of the method: as §1
# GalNAc(b1-4)GlcNAc = target: GalNAc(b1-4)GlcNAc
# Summary of the method: as §1
# [16] = target: GlcNAc(a1-4)Gal(b1-3)GlcNAc
# Summary of the method: as §1
# [17] = target: GlcNAc(b1-2)Gal(b1-3)GalNAc
# Summary of the method: as §1
# [18] = target: GlcNAc(b1-2)Man(a1-3)[GlcNAc(b1-2)Man(a1-6)]Man(b1-4)GlcNAc(b1-4)GlcNAc
# Summary of the method: as §1
# Kdn(a2-3)Gal(b1-3)GlcNAc = target: Kdn(a2-3)Gal(b1-3)GlcNAc
# Summary of the method: as §1
# [19] = target: Kdn(a2-3)Gal(b1-4)[Fuc(a1-3)]GlcNAc
# Summary of the method: as §1
# Kdn(a2-6)Gal(b1-4)GlcNAc = target: Kdn(a2-6)Gal(b1-4)GlcNAc
# Summary of the method: as §1
# [20] = target: Man(a1-2)Man(a1-2)Man(a1-6)[Man(a1-3)]Man
# Summary of the method: as §1
# Man(a1-2)Man(a1-3)Man = target: Man(a1-2)Man(a1-3)Man
# Summary of the method: as §1
# Man(a1-3)[Man(a1-6)]Man = target: Man(a1-3)[Man(a1-6)]Man
# Summary of the method: as §1
# [21] = target: Man(a1-3)[Man(a1-6)]Man(a1-6)[Man(a1-3)]Man
# Summary of the method: as §1
# [22] = target: Neu5Ac(a2-3)Gal(b1-4)[Fuc(a1-3)]GlcNAc(b1-3)GalNAc
# Summary of the method: as §1
# Neu5Ac(a2-6)Gal = target: Neu5Ac(a2-6)Gal
# Summary of the method: as §1
# [23] = target: Neu5Ac(a2-6)Gal(b1-4)GlcNAc(b1-3)GalNAc
# Summary of the method: as §1
# Neu5Ac(a2-6)GalNAc = target: Neu5Ac(a2-6)GalNAc
# Summary of the method: as §1
# [24] = target: Neu5Ac(a2-6)GlcNAc(b1-4)GlcNAc
# Summary of the method: as §1
# Neu5Ac(a2-8)Neu5Ac = target: Neu5Ac(a2-8)Neu5Ac
# Summary of the method: as §1
# [25] = target: Neu5Ac(a2-8)Neu5Ac(a2-3)[GalNAc(b1-4)]Gal(b1-4)Glc
# Summary of the method: as §1
binder,measurement,setting,value
"AcfC (Vibrio cholerae), Q57410 (protein) MKSKNRFLLISLLSFSTSVFADVNLYGPGGPHVPLIKVAESFEKSQSKRVNITFGPQATWNDKAKKNADILFGASEHSALAIAEGHSERFSKFNIHPVFMREAIILVKKGNPKNIKGMADLLKPGIGIVVNDGAGVSNTSGTAVWEDSVGRMKNVEKLQAFRSNIHVFAPNSGSARKAFVDGEDIDAWITWVDWAIANPTIGDMVRMEDEYRIYRDFNVVLAKNPSSEAIDFFDYLTKSKDAEAIFQHYGWFK",glycan array binding signal (z-score),Fuc(a1-2)Gal(b1-3)GalNAc,0.244
same,glycan array binding signal (z-score),[1],-1.2
same,glycan array binding signal (z-score),[2],-0.09
same,glycan array binding signal (z-score),[3],3.03
same,glycan array binding signal (z-score),[4],1.12
same,glycan array binding signal (z-score),[5],3.03
same,glycan array binding signal (z-score),[6],2.22
same,glycan array binding signal (z-score),[7],-0.063
same,glycan array binding signal (z-score),[8],1.43
same,glycan array binding signal (z-score),[9],4.58
same,glycan array binding signal (z-score),Gal(a1-3)Gal(b1-4)Glc,-0.864
same,glycan array binding signal (z-score),[10],-0.809
same,glycan array binding signal (z-score),[11],-0.149
same,glycan array binding signal (z-score),Gal(a1-4)Gal(b1-4)GlcNAc,0.091
same,glycan array binding signal (z-score),Gal(a1-4)GlcNAc,0.322
same,glycan array binding signal (z-score),[12],0.135
same,glycan array binding signal (z-score),Gal(b1-3)GlcNAc,0.247
same,glycan array binding signal (z-score),[13],-0.979
same,glycan array binding signal (z-score),[14],3
same,glycan array binding signal (z-score),[15],0.212
same,glycan array binding signal (z-score),Gal3S(b1-4)Glc6S,0.515
same,glycan array binding signal (z-score),GalNAc(a1-3)Gal,0.334
same,glycan array binding signal (z-score),GalNAc(b1-3)GalNAc,0.05
same,glycan array binding signal (z-score),GalNAc(b1-4)GlcNAc,0.088
same,glycan array binding signal (z-score),[16],0.098
same,glycan array binding signal (z-score),[17],-0.601
same,glycan array binding signal (z-score),[18],0.375
same,glycan array binding signal (z-score),Kdn(a2-3)Gal(b1-3)GlcNAc,0.128
same,glycan array binding signal (z-score),[19],-0.465
same,glycan array binding signal (z-score),Kdn(a2-6)Gal(b1-4)GlcNAc,-0.748
same,glycan array binding signal (z-score),[20],-0.753
same,glycan array binding signal (z-score),Man(a1-2)Man(a1-3)Man,-0.096
same,glycan array binding signal (z-score),Man(a1-3)[Man(a1-6)]Man,-0.136
same,glycan array binding signal (z-score),[21],0.134
same,glycan array binding signal (z-score),[22],6.97
same,glycan array binding signal (z-score),Neu5Ac(a2-6)Gal,2.2
same,glycan array binding signal (z-score),[23],-0.94
same,glycan array binding signal (z-score),Neu5Ac(a2-6)GalNAc,-1.62
same,glycan array binding signal (z-score),[24],-0.781
same,glycan array binding signal (z-score),Neu5Ac(a2-8)Neu5Ac,0.214
same,glycan array binding signal (z-score),[25],-0.835
